Myeloid diff MLP: promotes myeloid progenitor differentiation; ER-HoxA9 myeloid progenitors, lysozyme-GFP differentiation, flow cytometry; 360,000 tested, 1% active; AID 624256; calls only at 10 µM;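 active = normalized GFP-positive differentiation at or above the plate's own cutoff, the solvent-only control mean plus 3 SD; inconclusive = no clear call, values can overlap the other calls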;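 also: cells exposed to compound for four days before flow analysis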
AGP1 TOR yeast: yeast TOR pathway AGP1-GFP modulation. S. cerevisiae AGP1-GFP multiplex flow cytometry, 3 h; GFP as percent of DMSO wells. GFP response vs DMSO, % at 10 µM. 320,000 tested, 0.02% active. AID 2066;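 active = GFP response relative to DMSO above a set limit, near screen average plus 3 SD, cut at about 150% in these data; inconclusive = fewer than 70 cells counted for the yeast strain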;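 also: median GFP channel fluorescence of the gated AGP1 strain per well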
MEP2-GFP yeast: modulators of TOR pathway MEP2-GFP in S. cerevisiae; S. cerevisiae MEP2-GFP strain, flow cytometry GFP, 3 h; 100% = DMSO control level; GFP response vs DMSO, % at 10 µM; 330,000 tested, 0.51% active; AID 2016;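 active = GFP response versus DMSO above a set limit, roughly screen mean plus 3 SD, cut at about 180% in these data; inconclusive = fewer than 70 cells counted for a yeast strain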;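 also: median GFP fluorescence of the barcode-gated MEP2-GFP cells per well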
RPL19A-GFP yeast: modulators of TOR pathway RPL19A-GFP in S. cerevisiae. 330,000 tested, 0.3% active. S. cerevisiae RPL19A-GFP strain, flow cytometry, 3 h; stronger effect = lower value. percent response vs DMSO, % at 10 µM;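 active = percent response vs DMSO below 50%; inconclusive = fewer than 70 events counted for the yeast strain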;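 also: median channel GFP fluorescence of the barcoded RPL19A-GFP strain; ratio of sample median GFP to plate DMSO average so 100% = DMSO; lower means less RPL19A-GFP as with rapamycin TOR inhibition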
CIT2-GFP yeast: modulators of TOR pathway CIT2-GFP in S. cerevisiae; GFP response vs DMSO, % at 10 µM; 320,000 tested, 0.065% active; S. cerevisiae CIT2-GFP strain, flow cytometry, 3 h; 100 means same as DMSO wells;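 active = GFP response relative to DMSO above a set limit, near the screen mean plus 3 SD, cut at about 150% in these data; inconclusive = Fewer than 70 cells measured for a yeast strain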;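 also: ratio of well median GFP fluorescence to mean of DMSO wells on the plate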
LAP4-GFP MLPCN: alters LAP4-GFP fluorescence in TOR pathway yeast screen; S. cerevisiae LAP4-GFP multiplex, flow cytometry GFP, 3 h; median GFP as percent of DMSO wells; GFP response vs DMSO, % at 10 µM; 320,000 tested, 0.34% active; AID 2023;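 active = GFP response vs DMSO above a set limit, about the screen mean plus 3 SD, cut at about 150% in these data; inconclusive = under 70 cell events counted for the yeast strain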
Myeloid diff CP1: compounds promoting myeloid differentiation; shares compounds with Myeloid diff MLP; ER-HoxA9 myeloid progenitors, GFP/Mac1 double-positive flow; calls only; 2,300 tested, 2% active;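 active = share of green or green-and-red cells above 9 and 9% in run 1 or 4 and 3% in run 2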
GFP autofluor: flagged as fluorescent in myeloid differentiation counter-screen | shares compounds with Myeloid diff MLP | ER-HoxA9 myeloid progenitors, no estrogen, GFP autofluorescence flow cytometry; vehicle wells 0%, positive control 100% | fluorescence response, % (no concentration beside the values) | 2,300 tested, 7.4% active;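 active = over 5% cells positive for green fluorescent reporter, or over 2% positive for both it and APC stain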;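 also: range taken on the double positive population between DMSO and positive control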
An asterisk follows results filed as active; i = inactive; ? = inconclusive; nt = no result shown; + = active, no number. An excerpt weighted towards active compounds, which were near 1.8% of everything screened.

SMILES	Myeloid diff MLP	AGP1 TOR yeast	MEP2-GFP yeast	RPL19A-GFP yeast	CIT2-GFP yeast	LAP4-GFP MLPCN	Myeloid diff CP1	GFP autofluor
O=C(CCc1nc2ccccc2c(=O)[nH]1)OCC(=O)N1CCc2ccccc21	i	90	111	91	85	124	nt	nt
O=C(Nc1nc2ccccc2s1)Nc1ccc(F)cc1F	i	104	108	108	110	98	nt	nt
CC(C)N1C(=O)S/C(=C/c2ccc(Sc3nc4ccccc4[nH]3)o2)C1=O	i	104	105	105	107	102	i	0
COc1ccc2[nH]c3c(c2c1)[C@@H]1CCN2C(=O)CCC[C@H](C3)[C@H]12	+	88	88	100	93	122	i	0
COc1ccc(C2C(Oc3ccccc3C)C(=O)N2Cc2ccc(F)cc2)cc1OC (stereo unspecified)	i	89	92	89	90	90	i	0
CC(C)(C)N1C(=O)c2ccccc2NC(=O)N1Cc1ccccc1	i	103	96	104	nt	91	nt	nt
O=C(NCc1ccccc1)C(c1ccc(C(F)(F)F)cc1)N1CCN(CCN2CCOCC2)CC1 (stereo unspecified)	i	nt	nt	nt	nt	nt	i	0
C=CCn1c(-c2cc(-c3ccc(C)cc3)nc3ccccc23)n[nH]c1=S	i	96	108	96	81	109	nt	nt
CCCSc1nc(C)c2cc(C)cc(C)c2n1	+	100	99	98	98	97	i	0
CCCNC(=O)C1(C)CCN(C(=O)c2c(Cl)cccc2Cl)C1 (stereo unspecified)	i	nt	nt	nt	nt	nt	nt	nt
Cc1cc(S(=O)(=O)Nc2ccc(C(=O)NCC3(N4CCCCC4)CCCCC3)cc2)ccc1F	i	94	97	91	91	97	nt	nt
CC(/C=C/c1ccc(N(C)C)cc1)=N/N=C1/NC(=O)CC(C(=O)Nc2ccc(Cl)cc2)S1 (stereo unspecified)	+	104	99	102	97	97	i	0
O=C(CN1C(=O)c2cccnc2Oc2ccc(Cl)cc21)Nc1ccccc1F	+	104	111	99	93	106	i	0
COc1ccc(-c2cc3ccccc3n2CC(O)CN2CCC(C)CC2)cc1 (stereo unspecified)	i	103	103	98	102	103	i	0
O=C(O)CCC(=O)Nc1ccc(S(=O)(=O)N2CCCC2)cc1	i	92	100	88	87	90	nt	nt
COc1ccc(CCNc2c(C)c(C)nc3ncnn23)cc1	i	106	106	95	101	99	i	0
Cc1ccccc1/C=c1\s/c(=C\C(=O)C(C)(C)C)[nH]c1=O	i	98	110	105	97	108	nt	nt
O=C(Oc1c(CN2CCOCC2)cc(Cl)c2cccnc12)c1ccccc1Cl	?	102	93	96	97	104	nt	nt
COc1cc2c(cc1OC)C1(Nc3c-2c(-c2ccccc2)nn3-c2ccccc2)C(=O)Nc2ccccc21 (stereo unspecified)	i	93	93	90	92	88	nt	nt
O=C(Nc1ccc(F)cc1)c1oc2ccccc2c1NC(=O)C1CCCC1	i	96	108	102	98	105	nt	nt
COc1cccc(C(=O)Nc2ncc3c(n2)CC(c2ccc(OC)cc2OC)CC3=O)c1 (stereo unspecified)	i	97	98	nt	99	107	i	0
COc1ccc(C2(c3ccc(OC)cc3)NC(=O)N(CC(=O)Nc3ccccc3C(F)(F)F)C2=O)cc1	i	97	102	103	92	94	nt	nt
CCCOc1ccc2[nH]cc(C(=O)O)c(=O)c2c1	i	103	104	97	97	97	i	0
Cc1nc(SCC(=O)N(C)C2(C#N)CCCCC2)c2ccccc2n1	i	95	100	97	97	102	i	4
COC(=O)c1cc(NS(=O)(=O)c2ccc(C)c3ccccc23)ccc1N1CCOCC1	i	109	106	97	102	109	i	0

Assay outcomes deposited in PubChem by NMMLSC.
